This assay has as its target furin, P09958. Description: furin cleavage Z-score vs untreated control; higher = more cleavage, active = 3.5 or more, inactive = 1 or less, 8 variable residues between constant flanks. The method, boiled down: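 Furin-free reactions served as the baseline for the cleavage Z-score, which is the log read count lowess-adjusted and scaled by median absolute deviation. Counts came from released DNA, adapter-tagged by PCR and sequenced. Purified furin had cut 8-mer peptides fused to a cDNA oligonucleotide on magnetic beads during 7.5, 15 or 30 min at 1:10 enzyme:substrate.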

The list shows a part of the results. The true hit rate is not given.

From the supplement of paper PMC3545927 come the findings set out here.
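Further: purified furin at 1:10 enzyme:substrate in 50 mM HEPES pH 7.5.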

Sequence of furin, P09958 (P09958 whole entry, the tested form may be a part): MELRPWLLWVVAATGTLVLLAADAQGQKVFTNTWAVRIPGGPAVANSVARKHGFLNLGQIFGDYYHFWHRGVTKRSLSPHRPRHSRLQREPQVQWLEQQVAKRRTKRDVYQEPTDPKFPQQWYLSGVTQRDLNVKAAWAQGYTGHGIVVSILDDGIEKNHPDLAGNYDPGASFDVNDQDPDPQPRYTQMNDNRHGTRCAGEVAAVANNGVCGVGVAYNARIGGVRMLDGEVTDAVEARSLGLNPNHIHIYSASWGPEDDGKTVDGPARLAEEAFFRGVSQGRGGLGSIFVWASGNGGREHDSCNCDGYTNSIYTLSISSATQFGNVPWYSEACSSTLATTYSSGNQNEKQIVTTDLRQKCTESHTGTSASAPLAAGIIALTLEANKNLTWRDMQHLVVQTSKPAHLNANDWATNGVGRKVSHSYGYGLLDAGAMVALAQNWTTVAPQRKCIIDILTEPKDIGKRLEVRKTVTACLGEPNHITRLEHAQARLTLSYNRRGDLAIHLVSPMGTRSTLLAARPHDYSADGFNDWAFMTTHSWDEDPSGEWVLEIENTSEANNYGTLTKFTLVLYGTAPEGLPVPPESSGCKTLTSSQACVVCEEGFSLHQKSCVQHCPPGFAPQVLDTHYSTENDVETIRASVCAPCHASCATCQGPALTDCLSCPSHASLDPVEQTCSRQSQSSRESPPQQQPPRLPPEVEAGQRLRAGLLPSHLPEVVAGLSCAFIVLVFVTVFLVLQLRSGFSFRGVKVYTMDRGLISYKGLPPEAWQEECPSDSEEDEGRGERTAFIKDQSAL

In the case of CAPPQPEYDLAGNASASA [HC1547], the “furin cleavage Z-score” value is, setting by setting: (7.5 min) -0.102 (inactive); (15 min) 2.02; (30 min) -0.964 (inactive).
Take CAVQARDLGPAGNASASA [FS-1874]: the “furin cleavage Z-score” value is -2.04 (inactive) (7.5 min), -0.417 (inactive) (15 min) and -1.57 (inactive) (30 min).
CAEVVTSTWCAGNASASA [HC2260]: the “furin cleavage Z-score” value (7.5 min) is -0.517 (inactive), the “furin cleavage Z-score” value (15 min) stood at 2.75 and the “furin cleavage Z-score” value (30 min) was 0.14 (inactive).
For the sequence CARVRRAAAEAGNASASA [FS-2104], the “furin cleavage Z-score” value (7.5 min) is 12.4 (active), the “furin cleavage Z-score” value (15 min) was 11.6 (active) and the “furin cleavage Z-score” value (30 min) was 8.72 (active).
On the same counts, the results for CARVRRRLDLAGNASASA [FS-2843] are 2.08, 5.18 (active) and 6.19 (active).
The corresponding values for CAASKVKANLAGNASASA [HC1408] are 2.23, 1.5 and -1.01 (inactive).
CARETRSARDAGNASASA [FS-186]: the “furin cleavage Z-score” value reads like this: (7.5 min) 4.31 (active); (15 min) 4.67 (active); (30 min) 5.64 (active).
CARETRSFTKAGNASASA [FS-1699]: the “furin cleavage Z-score” value (7.5 min) was -0.268 (inactive), the “furin cleavage Z-score” value (15 min) is -1.13 (inactive) and the “furin cleavage Z-score” value (30 min) is 0.163 (inactive).
The corresponding values for CAHKKRSARDAGNASASA [FS-1338] are 9.15 (active), 11 (active) and 8.17 (active).
The corresponding values for CARETRYVELAGNASASA [FS-2918] are 0.274 (inactive), 0.951 (inactive) and 1.86.
As for CAAYALDTEVAGNASASA [HC564], the “furin cleavage Z-score” value (7.5 min) is -0.288 (inactive), the “furin cleavage Z-score” value (15 min) is -0.347 (inactive) and the “furin cleavage Z-score” value (30 min) was 0.258 (inactive).
The corresponding values for CAMEECSQALAGNASASA [HC1743] are 1.12, 0.147 (inactive) and 0.968 (inactive).
On to CADTEVVTSTAGNASASA [HC2298], for which the “furin cleavage Z-score” value runs as follows: (7.5 min) -0.856 (inactive); (15 min) -0.105 (inactive); (30 min) -0.202 (inactive).
With CARTRRSWVWAGNASASA [FS-2385], the “furin cleavage Z-score” value (7.5 min) is 0.299 (inactive), the “furin cleavage Z-score” value (15 min) was -0.875 (inactive) and the “furin cleavage Z-score” value (30 min) stood at 3.19.
CARTKRFSHTAGNASASA [FS-2827]: the “furin cleavage Z-score” value (7.5 min) turned out to be 1.99, the “furin cleavage Z-score” value (15 min) was 3.53 (active) and the “furin cleavage Z-score” value (30 min) is 5.48 (active).
On the same counts, the results for CARTRRISQTAGNASASA [FS-2468] are -0.0765 (inactive), 0.134 (inactive) and 0.486 (inactive).
On the same counts, the results for CARTKRHRSTAGNASASA [FS-2829] are 2.1, 4.17 (active) and 5.45 (active).
Turning to CARTKRSWVWAGNASASA [FS-2613], the “furin cleavage Z-score” value by setting is: (7.5 min) 2.5; (15 min) 3.65 (active); (30 min) 6.25 (active).
The corresponding values for CARTKKSSVQAGNASASA [FS-1841] are 0.0621 (inactive), -0.697 (inactive) and -0.462 (inactive).
The corresponding values for CAPSKRGNSTAGNASASA [FS-2877] are -0.745 (inactive), -0.0005 (inactive) and 0.164 (inactive).
In the case of CARTKRSSTTAGNASASA [FS-3108], the “furin cleavage Z-score” value is 6.96 (active) (7.5 min), 8.23 (active) (15 min) and 7.55 (active) (30 min).
In the case of CARACRGVTTAGNASASA [FS-2880], the “furin cleavage Z-score” value is 0.00727 (inactive) (7.5 min), -0.299 (inactive) (15 min) and 0.871 (inactive) (30 min).
Turning to CARTKRGWMWAGNASASA [FS-2828], the “furin cleavage Z-score” value reads like this: (7.5 min) -0.833 (inactive); (15 min) 1.19; (30 min) 3.46.
On the same counts, the results for CATEECSQHLAGNASASA [HC1678] are -0.115 (inactive), 0.32 (inactive) and 0.469 (inactive).
The corresponding values for CAVVCYSMSYAGNASASA [HC97] are -0.487 (inactive), -0.359 (inactive) and 1.4.
For CAEVVMSTWVAGNASASA [HC128], the “furin cleavage Z-score” value runs as follows: (7.5 min) -0.73 (inactive); (15 min) -0.446 (inactive); (30 min) -0.0354 (inactive).
The corresponding values for CAFRIRTIRSAGNASASA [FS-772] are 12.7 (active), 13.4 (active) and 9.8 (active).
Take CASRYRFVRSAGNASASA [FS-1090]: the “furin cleavage Z-score” value (7.5 min) is 10.3 (active), the “furin cleavage Z-score” value (15 min) was 8.88 (active) and the “furin cleavage Z-score” value (30 min) was 7.53 (active).
Regarding CASRYRFIRSAGNASASA [FS-1089], the “furin cleavage Z-score” value reads like this: (7.5 min) 9.42 (active); (15 min) 10.5 (active); (30 min) 7.95 (active).
As to CATPEDFVRSAGNASASA [FS-920], the “furin cleavage Z-score” value is -0.0484 (inactive) (7.5 min), -0.138 (inactive) (15 min) and -0.221 (inactive) (30 min).
The corresponding values for CAFVCCSMSYAGNASASA [HC1987] are 1.81, -0.389 (inactive) and -0.812 (inactive).
The corresponding values for CAEVVTSTWLAGNASASA [HC2245] are 0.791 (inactive), 0.0846 (inactive) and 0.0471 (inactive).
Take CAEMEECSQHAGNASASA [HC1014]: the “furin cleavage Z-score” value (7.5 min) was -0.42 (inactive), the “furin cleavage Z-score” value (15 min) is 0.366 (inactive) and the “furin cleavage Z-score” value (30 min) amounted to 1.51.
Consider CARPRREAPFAGNASASA [FS-2742], for which the “furin cleavage Z-score” value runs as follows: (7.5 min) 9.78 (active); (15 min) 10.3 (active); (30 min) 8.49 (active).
The corresponding values for CARPRRMTPFAGNASASA [FS-2744] are 2.59, 4.44 (active) and 4.82 (active).
With CAPPCKPLLRAGNASASA [HC1228], the “furin cleavage Z-score” value reads like this: (7.5 min) 0.659 (inactive); (15 min) 0.392 (inactive); (30 min) 0.118 (inactive).
The corresponding values for CAEVSTSTWVAGNASASA [HC2197] are -0.613 (inactive), 0.268 (inactive) and -1.55 (inactive).
For the sequence CATTWCSGSWAGNASASA [HC1868], the “furin cleavage Z-score” value is -0.625 (inactive) (7.5 min), -0.0771 (inactive) (15 min) and -0.259 (inactive) (30 min).
The corresponding values for CAVVCCSGSYAGNASASA [HC2056] are -1.92 (inactive), -0.697 (inactive) and -1.32 (inactive).
For the sequence CAVTSRSFRTAGNASASA [FS-894], the “furin cleavage Z-score” value (7.5 min) worked out at 1.05, the “furin cleavage Z-score” value (15 min) is -0.0745 (inactive) and the “furin cleavage Z-score” value (30 min) is -0.661 (inactive).
With CAPKGRGKRRAGNASASA [FS-1241], the “furin cleavage Z-score” value is 3.48 (7.5 min), 3.42 (15 min) and 4.16 (active) (30 min).
As for CALNGRCRRTAGNASASA [FS-134], the “furin cleavage Z-score” value (7.5 min) is 6.57 (active), the “furin cleavage Z-score” value (15 min) is 6.93 (active) and the “furin cleavage Z-score” value (30 min) was 8.18 (active).
The corresponding values for CAKKGRNRRTAGNASASA [FS-935] are 9.29 (active), 8.34 (active) and 7.42 (active).
With CAKKGRGKRTAGNASASA [FS-41], the “furin cleavage Z-score” value runs as follows: (7.5 min) 6.83 (active); (15 min) 9.38 (active); (30 min) 6.62 (active).
Take CALNGREHRSAGNASASA [FS-353]: the “furin cleavage Z-score” value by setting is: (7.5 min) 0.641 (inactive); (15 min) -0.584 (inactive); (30 min) -0.522 (inactive).
